{"source": "PubChem BioAssay AID1117361", "about": "(Southern Research Institute, 2015)", "note": "The campaign covered roughly 3,600 compounds. About 900 (25%) were called active. How the calls were made is not given here. These entries were drawn from the full list. Entries with a potency or affinity are not part of this list.", "data": [{"biological_target": "Protein Tat (Human immunodeficiency virus type 1 group M subtype B (isolate HXB2)) (UniProt P04608)", "experiment": "inhibitors of Tat binding to TAR RNA, dose response, counter-screen for Vif-APOBEC3G degradation inhibitor project, biochemical, fluorescence polarization, FAM-labeled TAR RNA (AID 1117361)", "details": "outcome: at 100 µM (top of the series) unless noted; series mostly up to 100 µM", "values": [{"smiles": "Cc1sc2ncnc(OCC(=O)NCC3CCCO3)c2c1C", "note": "(centres undefined)", "outcome": "inactive"}, {"smiles": "CN(Cc1ccccc1)C(=O)C1CCCN1S(=O)(=O)c1ccc2c(c1)n(C)c(=O)c(=O)n2C", "note": "(centres undefined)", "outcome": "inactive"}, {"smiles": "O=C(NCCSCc1ccccc1)c1ccc(C2SCC(=O)N2Cc2ccccc2)cc1", "note": "(centres undefined)", "outcome": "inactive"}, {"smiles": "CCCn1nc(Oc2nc(SC)nc(N(C)C)n2)ccc1=O", "outcome": "inactive"}, {"smiles": "COc1ccc2nc(-c3ccccc3)cc(C(=O)OCC(=O)N3CC(C)OC(C)C3)c2c1", "note": "(centres undefined)", "outcome": "inactive"}, {"smiles": "O=C(Nn1cnnc1)c1cc(-c2cccc(Br)c2)nc2ccccc12", "outcome": "inactive"}, {"smiles": "CC(C)OP(=O)(OC(C)C)C(O)c1ccc(N(C)C)cc1", "note": "(centres undefined)", "outcome": "inactive"}, {"smiles": "Cc1oc(/N=C/c2cccc3ccccc23)c(C#N)c1C", "outcome": "inactive"}, {"smiles": "O=C1C=C(c2c(O)ccc3ccccc23)c2ccccc2C1=O", "outcome": "inactive"}, {"smiles": "COc1ccc(CCN2CC(C(=O)NCC(c3ccccc3)N(C)C)CC2=O)cc1OC", "note": "(centres undefined)", "outcome": "inactive"}, {"smiles": "COc1cc2c(cc1OC)C(C)N(C(=O)c1cc3n(n1)C(C(F)(F)F)CC(c1ccco1)N3)CC2", "note": "(centres undefined)", "outcome": "inactive"}, {"smiles": "Cc1[nH]c(=O)[nH]c(=O)c1S(=O)(=O)N1CCCC(C(=O)NCCc2ccccc2)C1", "note": "(centres undefined)", "outcome": "inactive"}, {"smiles": "CCC(C)[C@H](NC(=O)N1CCCC1)C(=O)O", "note": "(some centres undefined)", "outcome": "inactive"}, {"smiles": "CCOC(=O)c1[nH]nc(-c2c(O)cc(C)cc2O)c1-c1csc(C)n1", "outcome": "inactive"}, {"smiles": "CC(=O)N1CCc2cc(S(=O)(=O)NC(C(=O)NC3CCCc4ccccc43)C(C)C)ccc21", "note": "(centres undefined)", "outcome": "inactive"}, {"smiles": "Cc1nc2ccc(S(=O)(=O)NC(C(=O)N3CCC(C)CC3)C(C)C)cc2s1", "note": "(centres undefined)", "outcome": "inactive"}, {"smiles": "COC(=O)C1CCCN1S(=O)(=O)c1ccc2ccccc2c1", "note": "(centres undefined)", "outcome": "inactive"}, {"smiles": "Cc1ccc(Nc2nc3ccccc3nc2-n2nc(C)cc2C)cc1", "outcome": "inactive"}, {"smiles": "COCCn1c(SCC(=O)Nc2cccc(C)n2)nnc1-c1ccco1", "outcome": "inactive"}, {"smiles": "Cc1c(Cl)cccc1NC(=O)CSc1nnc(C)n1-c1ccccc1", "outcome": "inactive"}, {"smiles": "Cc1cccc(NC(=O)CSc2nnc(-c3ccccc3C)o2)c1", "outcome": "inactive"}, {"smiles": "Cc1nc(SCC(=O)Nc2ccnc3ccccc23)n[nH]1", "outcome": "inactive"}, {"smiles": "CC(C)Cn1c(SCC(=O)Nc2cccnc2Cl)nnc1-c1ccco1", "outcome": "inactive"}, {"smiles": "Cc1cc(SCC(=O)Nc2ccccc2C)nc(C)n1", "outcome": "inactive"}, {"smiles": "CCC1(C)Cc2c(sc(NC(=O)CCC(=O)O)c2C#N)CO1", "note": "(centres undefined)", "outcome": "inactive"}, {"smiles": "CCCSc1nc2c(cnn2-c2ccc(C)cc2)c(=O)[nH]1", "outcome": "inactive"}, {"smiles": "CCCCc1cc(C(=O)Cc2ccccn2)c(O)cc1O", "outcome": "inactive"}, {"smiles": "CC(C)NC(=O)c1ccc(COCC(F)(F)C(F)F)cc1", "outcome": "inactive"}, {"smiles": "CN(C)CCOCCSc1ccc(Cl)cc1", "outcome": "inactive"}, {"smiles": "CC(C)(NO)/C(=N\\O)c1ccccc1", "outcome": "inactive"}, {"smiles": "Cc1cc(Nc2ccc(Br)cc2)n2nc(C)nc2n1", "outcome": "inactive"}, {"smiles": "CCc1cc2c(N3CCCCC3)ncnc2s1", "outcome": "inactive"}, {"smiles": "CCOc1ccc(Nc2nc(Cc3nnc(SCC(=O)NCC4CCCO4)n3C)cs2)cc1", "note": "(centres undefined)", "outcome": "inactive"}, {"smiles": "CCOC(=O)c1c(C)[nH]c(C(=O)OCC(=O)N2c3ccccc3CC2C)c1C", "note": "(centres undefined)", "outcome": "inactive"}, {"smiles": "S=C(Nc1cccc(Cl)c1)NC1CCCCC1", "outcome": "inactive"}, {"smiles": "CC(=O)N1CCc2cc(S(=O)(=O)NCCC(=O)Nc3cccc(C)c3C)ccc21", "outcome": "inactive"}, {"smiles": "CC(=O)Nc1ccc(NC(=O)CN(c2cccc(C(C)=O)c2)S(C)(=O)=O)cc1", "outcome": "inactive"}, {"smiles": "Cn1nnc(NC(=O)c2cccc(F)c2)n1", "outcome": "inactive"}, {"smiles": "CC1CCc2[nH]c3ccc(C(=O)N(C)CC(=O)Nc4ccc(F)cc4)cc3c2C1", "note": "(centres undefined)", "outcome": "inactive"}, {"smiles": "O=C(NNC(=O)c1ccccc1F)c1cccc(-n2cccc2)c1", "outcome": "inactive"}, {"smiles": "CC(=O)c1cccc(NC(=O)c2cnn3ccccc23)c1", "outcome": "inactive"}, {"smiles": "CCN(CC)C(=O)NCc1c(C)cc(C)cc1C", "outcome": "inactive"}, {"smiles": "Cc1ccc(-n2[nH]c(=O)c3cccnc32)cc1", "outcome": "inactive"}, {"smiles": "O=C(Nc1ccc(Cl)c(-c2nc3ccccc3[nH]2)c1)c1cccnc1", "outcome": "inactive"}, {"smiles": "CCCCCCN(C(=O)CCCCCN1C(=O)NC(c2ccc(C(C)(C)C)cc2)C(C(=O)OCc2ccccc2)=C1C)C(C(=O)NCCCC)c1ccc(OCC(=O)OC)c(C(=O)OC)c1", "note": "(centres undefined)", "outcome": "inactive"}, {"smiles": "CCOC(CNC(=O)C(=O)Nc1cc2c3c(c1)CC(=O)N3CCC2)OCC", "outcome": "inactive"}, {"smiles": "CCOC(=O)C1CCN(S(=O)(=O)c2cccc(-c3cn4cccc(C)c4n3)c2)CC1", "outcome": "inactive"}, {"smiles": "C/C(=N\\n1c(C)nc2ccccc2c1=O)c1ccc(C)o1", "outcome": "inactive"}, {"smiles": "COc1ccc(C(=O)CSc2n[nH]c(N)n2)cc1", "outcome": "inactive"}, {"smiles": "CCOC(=O)c1sc(-c2ccccc2)cc1NC(=O)CSc1nnnn1C", "outcome": "inactive"}, {"smiles": "Cc1cc(C(=O)N2CCN(C/C=C/c3ccccc3)CC2)cs1", "outcome": "inactive"}, {"smiles": "CC1=C(C(=O)N2CCCCC2)C2(CCC(C)CC2)OC1=O", "note": "(centres undefined)", "outcome": "inactive"}, {"smiles": "COc1ccc(OC)c(S(=O)(=O)Nc2cnc3ccccc3c2)c1", "outcome": "inactive"}, {"smiles": "COc1ccc(NS(=O)(=O)c2cccc(Cl)c2Cl)cc1S(=O)(=O)N1CCCCC1", "outcome": "inactive"}, {"smiles": "COC(=O)CN1C(=O)C(O)=C(C(C)=O)C1c1ccc([N+](=O)[O-])cc1", "note": "(centres undefined)", "outcome": "inactive"}, {"smiles": "CC1(c2ccccc2)NC(=O)N(CC(=O)Nc2cccc(C#N)c2)C1=O", "note": "(centres undefined)", "outcome": "inactive"}, {"smiles": "CS(=O)(=O)N1CCC(C(=O)Nc2ccccc2)CC1", "outcome": "inactive"}, {"smiles": "O=C(CCc1ccccc1)Nc1ccc2c(c1)OCCO2", "outcome": "inactive"}, {"smiles": "COc1ccccc1N(CC(=O)NC(C)C)S(=O)(=O)c1cccs1", "outcome": "inactive"}, {"smiles": "CC(C)c1nnc(NC(=O)CCC(=O)NCc2ccco2)s1", "outcome": "inactive"}, {"smiles": "O=C(Nc1ccncc1)C1CCN(S(=O)(=O)c2c(Cl)cccc2Cl)CC1", "outcome": "inactive"}, {"smiles": "O=C(Nc1cc(Cl)ccn1)C1CCN(S(=O)(=O)c2cccs2)CC1", "outcome": "inactive"}, {"smiles": "O=C(CN1CCCCC1)Nc1nnc(-c2ccccc2)s1", "outcome": "inactive"}, {"smiles": "CC(=O)C1=C(N2CCCCC2)CCC1=O", "outcome": "inactive"}, {"smiles": "Cc1ccc(CNC(=O)CN(c2cccc([N+](=O)[O-])c2)S(C)(=O)=O)cc1", "outcome": "inactive"}, {"smiles": "CCCn1[nH]cc(SC)c(=O)c1=O", "outcome": "inactive"}, {"smiles": "O=c1c(N=Nc2ccc(O)cc2)c(-c2ccccc2)[nH]n1-c1ccc([N+](=O)[O-])cc1", "outcome": "inactive"}, {"smiles": "CC(SC1=NCCS1)C(=O)Nc1nnc(-c2ccc(Cl)cc2)s1", "note": "(centres undefined)", "outcome": "inactive"}, {"smiles": "CCn1cc(S(=O)(=O)CC(=O)Nc2ccc(OC)cc2)c2ccccc21", "outcome": "inactive"}, {"smiles": "COc1cc(C(=O)Nc2ccc(S(=O)(=O)NC(C)C)cc2)cc(OC)c1OC", "outcome": "inactive"}, {"smiles": "C#Cc1ccc([C@H]2C=C(C(=O)N3CCOCC3)O[C@@H](OCc3ccc(CO)cc3)C2)cc1", "outcome": "inactive"}, {"smiles": "COc1ccccc1C(=O)Nc1cccc(-c2cn3ccsc3n2)c1", "outcome": "inactive"}, {"smiles": "O=C(OCn1ncc(Br)c(Br)c1=O)c1ccc(F)cc1", "outcome": "inactive"}, {"smiles": "C=CCc1ccc(OCCCCN2CC(C)OC(C)C2)c(OC)c1", "note": "(centres undefined)", "outcome": "inactive"}, {"smiles": "O=C(NCCCN1CCOCC1)C1(c2ccccc2)CCCC1", "outcome": "inactive"}, {"smiles": "COc1ccc(C(=O)Oc2c(CN3CCOCC3)cc(Cl)c3cccnc23)cc1", "outcome": "inactive"}, {"smiles": "Cc1ccc(C(=O)Oc2ccc(Cl)c3cccnc23)cc1[N+](=O)[O-]", "outcome": "inactive"}, {"smiles": "Oc1c(CN2CCOCC2)cc(CN2CCOCC2)c(O)c1O", "outcome": "inactive"}, {"smiles": "O=[N+]([O-])c1cc(CN2CCN(c3cccc(C(F)(F)F)c3)CC2)c2cccnc2c1O", "outcome": "inactive"}, {"smiles": "Cc1[nH]c2ccccc2c1C1=CC(=O)C=CC1=O", "outcome": "inactive"}, {"smiles": "CC[n+]1c(/C=C2/C=C(C)CC(C)(C)C2)sc2ccc(OC)cc21", "outcome": "inactive"}, {"smiles": "Cc1nn(CC(=O)NC2CC2)c(C)c1S(=O)(=O)N(C)C", "outcome": "inactive"}, {"smiles": "C/C(N)=C(/C#N)C(=O)CSc1nnc(Nc2c(C)cccc2C)s1", "outcome": "inactive"}, {"smiles": "CC(Oc1ccc(Cl)cc1)c1ccnn1S(C)(=O)=O", "note": "(centres undefined)", "outcome": "inactive"}, {"smiles": "CC(=O)Nc1cc(NC(C)=O)cc(C(=O)N2CCCC3CCCCC32)c1", "note": "(centres undefined)", "outcome": "inactive"}, {"smiles": "CCC(=O)Nc1ccc(S(=O)(=O)NC[C@H]2O[C@@H](n3cc(C)c(=O)[nH]c3=O)C[C@@H]2O)cc1", "outcome": "inactive"}, {"smiles": "CCOC(=O)CSc1nnc(-c2ccccc2NC(=O)c2ccccc2)o1", "outcome": "inactive"}, {"smiles": "O=C(NCc1cn2ccccc2n1)c1ccc2c(c1)OCO2", "outcome": "inactive"}, {"smiles": "Cn1ncc2c(Nc3ccc4ccccc4c3)ncnc21", "outcome": "inactive"}, {"smiles": "CCC(C)N1C(=O)S/C(=C/c2ccc(Sc3nc4ccccc4[nH]3)o2)C1=O", "note": "(centres undefined)", "outcome": "inactive"}, {"smiles": "COc1cccc(-c2cc(C(=O)Nc3cnn(Cc4ccccc4C)c3)no2)c1", "outcome": "inactive"}, {"smiles": "CC(C)c1ccc(NC(=O)C(c2ccccc2)N2CCC3(CC2)OCCO3)cc1", "note": "(centres undefined)", "outcome": "inactive"}, {"smiles": "Cc1ccc(S(=O)(=O)N2CCN(C(C(=O)Nc3ccc(F)cc3)c3ccccc3)CC2)cc1", "note": "(centres undefined)", "outcome": "inactive"}, {"smiles": "Cc1[nH]c2ccccc2c1C(=O)Cn1c(=O)oc2ccccc21", "outcome": "inactive"}, {"smiles": "O=C(CCC(=O)OCC(=O)c1ccc(F)cc1)NC1CCCCC1", "outcome": "inactive"}, {"smiles": "CCOC(=O)C1=C(CSc2nc(C)ccc2C#N)OC(N)=C(C#N)C1c1cccc(OC)c1OC", "note": "(centres undefined)", "outcome": "inactive"}, {"smiles": "O=C(CN(c1ccc(F)cc1)S(=O)(=O)c1ccc2c(c1)OCCO2)NCc1ccccn1", "outcome": "inactive"}, {"smiles": "COc1ccc(N(CC(=O)NCc2ccccc2C)S(=O)(=O)c2ccc(C)cc2)cc1OC", "outcome": "inactive"}, {"smiles": "NNC(=O)c1ccc(N2CCc3ccccc32)c([N+](=O)[O-])c1", "outcome": "inactive"}, {"smiles": "O=C(NCc1ccncc1)c1cnccn1", "outcome": "inactive"}, {"smiles": "COC(=O)c1ccc(NC(=S)NCCC2=CCCCC2)cc1", "outcome": "inactive"}, {"smiles": "CC(=O)Nc1ccc(NC(=O)C(C)OC(=O)CCc2c[nH]c3ccccc23)cc1", "note": "(centres undefined)", "outcome": "inactive"}, {"smiles": "C=CCN(CC=C)C(=S)NC(=O)c1ccc([N+](=O)[O-])cc1", "outcome": "inactive"}, {"smiles": "C/C(=N\\NC(=O)c1cnccn1)c1ccc([N+](=O)[O-])cc1", "outcome": "inactive"}, {"smiles": "CC1=CC(C)(C)N=C(Nc2nc(C)c3cc(C)cc(C)c3n2)N1", "outcome": "inactive"}, {"smiles": "O=C(C/C=N/OCc1c(Cl)cccc1Cl)c1ccc(Cl)cc1", "outcome": "inactive"}, {"smiles": "CC(C)(C)OC(=O)N1CCCC1C(=O)N1CCc2ccccc21", "note": "(centres undefined)", "outcome": "inactive"}, {"smiles": "CC(=O)c1cc2c(cc1NC(=O)CSc1nc3ccccc3o1)OCO2", "outcome": "inactive"}, {"smiles": "O=[N+]([O-])c1ccc2nc(-c3ccccc3)oc2c1", "outcome": "inactive"}]}]}
